# Only some compounds are listed: those with a hit (about 19% of all), similar ones and a draw of the others.
# Shiga toxin inh: Shiga toxin inhibition. Vero cells, Shiga toxin protein synthesis inhibition reporter. inhibition, % at 38.7 µM. 9.2% of 290,000 active. AID 2315; in the data active = inhibition mostly above about 28%, no sharp cut-off; inactive = mostly below about 43%; note: 0% is about no effect
# MARV entry inh: Marburg virus entry inhibition. Marburg virus pseudotyped entry inhibition, cell reporter. Potency, µM (highest dose often 37.8 µM), without a hit: at the top dose activity change, negative = inhibition, most hits filed as inhibitors. 1.8% of 300,000 active. AID 540276; calls by dose curve; tested in HEK293 cells; note: potency is the fitted concentration of half-maximal effect; % is set by controls: 0 for no effect and ±100 for the full control effect
# Pf growth 48h: inhibits P. falciparum growth in the first generation, 48 h; 5.9% of 310,000 active; P. falciparum luciferase growth in erythrocytes, 48 h; Potency, µM (doses to about 28.7 µM), for inactives: at the highest dose activity change, negative = inhibition, most hits filed as inhibitors; note: potency is the fitted concentration of half-maximal effect; % is set by controls: 0 for no effect and ±100 for the full control effect
#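 Luminescence readout; reporter = integrated firefly luciferase in P. falciparum. RBC culture at 2% hematocrit, 0.1% parasitemia final, 37 C/5% CO2; decreased signal taken as growth inhibition.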
# CHX counter: counter-screen hit for Shiga toxin inhibitors, cycloheximide; cell reporter, cycloheximide protein synthesis inhibition counterscreen; max response, %; 12% of 300,000 active; AID 2314; in the data active = max response mostly above about 13%, no sharp cut-off; inactive = mostly below about 14%; note: read at 38.3 µM for the half of the compounds with a filed dose; 0% is about no effect
# Pf growth 96h: inhibits malaria parasite growth, 96 h; 6.9% of 320,000 active; AID 504834; P. falciparum luciferase reporter growth, 96 h; Potency, µM (series often up to 28.7 µM), for the others: at the highest dose activity change, negative = inhibition, actives largely listed as inhibitors; note: potency is the fitted concentration of half-maximal effect; % is set by controls: 0 for no effect and ±100 for the full control effect
#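 Two parasite generations (96 h, 37 C, 5% CO2) of compound exposure in infected erythrocytes (0.05% parasitemia, 2% hematocrit). Luciferase-reporter P. falciparum; decreased luminescence indicates inhibited growth, aimed at apicoplast-acting delayed death.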
# Lassa entry inh: blocks Lassa virus binding to or entry into cells. AID 540256. Lassa virus pseudotype entry inhibition, cell reporter. 1.2% of 300,000 active. Potency, µM (top dose mostly 37.9 µM), without a hit: at the highest dose activity change, negative = inhibition, usual class: inhibitors; calls by dose curve; tested in HEK293 cells; note: potency is the fitted concentration of half-maximal effect; % is set by controls: 0 for no effect and ±100 for the full control effect; nearly all actives have a fitted effect of over 50% in size
# Active calls of the source: *; u = inconclusive; x = no result shown; [ ] = remark or other dose. Unless noted, calls come from the whole dose curve; as a rule, active = well fitted inhibition curve with a large enough effect; inconclusive = small, poorly fitted or top-dose-only effect, or another doubt; inactive = no such curve, though single readings can be large or run the other way.
SMILES,Shiga toxin inh,MARV entry inh,Pf growth 48h,CHX counter,Pf growth 96h,Lassa entry inh
Cc1ccc(OCC(=O)OCc2cc(=O)n3ccsc3n2)cc1C,x,x,x,x,x,1.0%[46.1 µM]
O=[N+]([O-])c1cc(Cl)ccc1-c1nc(-c2ccccc2)no1,61.8*,u,244.6%,58.5*,-4.5%,u
COc1ccccc1CNC(=O)Cc1ccccc1,34.7*,-5.9%,0.0%,35.2*,-8.3%,18.9%
CC1CCCCC1NC(=O)COC(=O)c1c2c(nc3ccccc13)/C(=C/c1ccco1)CC2 (stereo not drawn),-13.1,-1.7%,-44.8%,9.7,14.7µM*,10.3%
Cc1nn(-c2ccccc2)c(C)c1/C=N/NC(=O)c1cc(C(C)(C)C)[nH]n1,14.3,4.47µM*,u,-0.8,u,u
Cc1ccc(SC(c2ccc(C)cc2)C(Cn2cncn2)C(=O)c2ccccc2)cc1 (stereo not drawn),-10.2,u,x,-1.0,u,-14.7%
CCCCOC(=O)C[N+](C)(C)CCOC1CC2CCC1(C)C2(C)C (stereo not drawn),-4.4,u,1.47µM*,-2.7,u,-5.3%[46.1 µM]
CCOc1ccc(CCNC(=O)CN2C(=O)NC3(CCCC3)C2=O)cc1OCC,21.2,x,9.3%,-5.2,16.6%,x
Cc1ccc(C)c(NC(=S)N2CCCC2)c1,-12.1,15.7%[46.1 µM],13.0%,-2.7,2.2%,4.7%[46.1 µM]
COc1ccc(CC(=O)O/N=C(\N)Cc2ccc(OC)cc2)cc1,27.7,11.0%,30.4%,-2.7,u,-19.5%
COc1ccccc1CN(Cc1nc2ccccc2c(=O)[nH]1)C(=O)Nc1ccccc1C,0.9,-1.5%,u,6.8,x,-0.6%
O=C(CSc1ccc(-c2cccc([N+](=O)[O-])c2)nn1)N1CCCCCC1,33.2,2.0%[46.1 µM],2.6%,19.4*,u,11.5%
CCOC(=O)c1csc(NC(=O)c2ccc3c(c2)OCCO3)n1,127.0*,u,195.8%,51.1*,-5.7%,u
Cc1ccccc1CN1C(=O)C(O)(CC(=O)c2ccncc2)c2ccccc21 (stereo not drawn),-9.7,-2.1%,-2.7%,-3.8,-25.3%,-25.1%
CN1CCN(C2=C(Cl)C(=O)N(CCc3ccccc3)C2=O)CC1,39.8*,-0.8%,52.1%,48.3*,-92.2%,-17.0%
O=C(O)c1ccccc1NS(=O)(=O)c1ccc2c3c(cccc13)C(=O)N2,-7.1,u,13.0%,-2.3,1.0%,16.1%
C=CCOc1c(Br)cc(CNc2nccs2)cc1OC,17.1,5.5%,u,4.5,0.37µM*,-9.1%
O=C(c1ccccc1)c1cnc(-c2ccc(Cl)cc2)s1,116.4*,-12.5%,290.7%,39.2*,304.4%,-1.5%
O=C(c1noc2c1CCCC2)N1CCc2c([nH]c3ccccc23)C1c1ccccn1 (stereo not drawn),18.7,u,u,8.4*,u,-19.2%
Cc1ccc(C2c3c(oc4ccccc4c3=O)C(=O)N2CCCN2CCOCC2)o1 (stereo not drawn),-7.3,5.1%,9.0%,-1.3,x,-5.8%
O=C1C2C3C=CC(CC3)C2C(=O)N1c1ccc(F)cc1 (stereo not drawn),x,u,-13.4%,5.3,1.1%,8.3%
COc1ccc(-c2cc(C(=O)N(C)CC(=O)Nc3ccccc3Br)c3ccccc3n2)cc1OC,x,u,8.28µM*,x,9.28µM*,u
S=C(NCc1ccco1)N/N=C/c1ccc(Cl)cc1,14.6,-9.9%,15.8%,0.7,11.2%,4.61µM*
CCc1cc(-c2[nH]ncc2-c2nc3ccccc3n2C)c(O)cc1O,13.1,x,-18.2%,-3.1,-24.9%,x
COc1cccc(C(=O)CN2C(=O)C(C)(C)Oc3ccc(C(=O)N4CCCCCC4)cc32)c1,5.6,-9.0%,u,31.3*,x,19.7%
CC(OC(=O)C1=COCCO1)C(=O)c1ccc(Br)cc1 (stereo not drawn),x,17.5%[46.1 µM],x,x,x,25.6%[46.1 µM]
N/C(Cc1ccc(Cl)cc1Cl)=N\OC(=O)Cc1ccccc1,22.4,26.0%,9.3%,20.4*,-19.2%,2.6%
CSC1=NC2(CCCCC2)CC12C=CC(=O)C=C2,7.9,x,u,-0.6,164.5%,x
Cc1ccc(C(=O)N2CCN(S(=O)(=O)N3CCCCC3)CC2)cc1,-12.4,u,14.4%,10.5,10.4µM*,1.7%
Cc1cc(C(=O)OCC(N)=O)c(C)n1-c1ccccc1,40.7*,-2.4%,u,33.1*,2.08µM*,2.3%
